For part of these data: Measured potencies and affinities stand elsewhere.
How the values were obtained:
Staphylococcus aureus = experiment: Antibacterial activity against Staphylococcus aureus MRSA ATCC 43300 (CO-ADD:GP_020); MIC in CAMBH media using NBS plates, by Resazurin F(560/590); format: functional; settings: Concentration 20 uM, ASSAY_TEST Inhibition of Bacterial Growth, detection method Resazurin, Fluorescence (ex560/em590), MEDIA CAMHB, plate type 384well, CORNING #3640, time 18 hr
Acinetobacter baumannii = experiment: Antibacterial activity against Acinetobacter baumannii ATCC 19606 (CO-ADD:GN_034); MIC in CAMBH media using NBS plates, by Resazurin F(560/590); format: functional; settings: Concentration 20 uM, ASSAY_TEST Inhibition of Bacterial Growth, detection method Resazurin, Fluorescence (ex560/em590), MEDIA CAMHB, plate type 384well, CORNING #3640, time 18 hr
Escherichia coli = experiment: Antibacterial activity against Escherichia coli ATCC 25922 (CO-ADD:GN_001); MIC in CAMBH media using NBS plates, by Resazurin F(560/590); format: functional; settings: Concentration 20 uM, ASSAY_TEST Inhibition of Bacterial Growth, detection method Resazurin, Fluorescence (ex560/em590), MEDIA CAMHB, plate type 384well, CORNING #3640, time 18 hr
Klebsiella pneumoniae = settings: Concentration 20 uM; ASSAY_TEST Inhibition of Bacterial Growth; detection method Absorption (OD600); MEDIA CAMHB; plate type 384well; NBS; CORNING #3640; time 18 hr
Candida albicans = settings: 20 µM
Cryptococcus neoformans = settings: Concentration 20 uM; ASSAY_TEST Inhibition of Fungal Growth; detection method Resazurin; Absorption (OD600-OD570); plate type 384well; NBS; CORNING #3640

Q: For `CC1(C)CCCC2(C)C(OCCO)=CC(=O)C=C12` (stereo unspecified), which Inhibition (Staphylococcus aureus) is on record?
A: The Inhibition was 7.52%.

Q: And the Inhibition (Acinetobacter baumannii)?
A: The Inhibition was 8.39%.

Q: What about the Inhibition (Escherichia coli) of the same compound?
A: Its Inhibition is 0.39%.

Q: What about the Inhibition (Klebsiella pneumoniae) of the same compound?
A: The Inhibition was 20.08%.

Q: What about the Inhibition (Candida albicans) of the same compound?
A: The Inhibition was 2.7%.

Q: What about the Inhibition (Cryptococcus neoformans) of the same compound?
A: Its Inhibition is -10.94%.

Q: What does the source list for `Cc1nc(N)nc(O)c1CCCNc1ccc(CCC2(CCl)OCCO2)cc1`?
A: Inhibition (Staphylococcus aureus): 17.48%; Inhibition (Acinetobacter baumannii): 2.84%; Inhibition (Escherichia coli): 11.06%; Inhibition (Klebsiella pneumoniae): 8.53%; Inhibition (Candida albicans): 1.57%; Inhibition (Cryptococcus neoformans): 3.7%

Q: How did the Inhibition (Staphylococcus aureus) turn out when `Nc1ccc2c(c1)Cc1cc(Cl)c(Cl)cc1-2` was run?
A: Its Inhibition is 12.19%.

Q: What about the Inhibition (Acinetobacter baumannii) of the same compound?
A: Its Inhibition is -1.44%.

Q: What about the Inhibition (Escherichia coli) of the same compound?
A: Its Inhibition is 15.96%.

Q: What about the Inhibition (Klebsiella pneumoniae) of the same compound?
A: Its Inhibition is 4.46%.

Q: And the Inhibition (Candida albicans)?
A: The Inhibition was 8.7%.

Q: What about the Inhibition (Cryptococcus neoformans) of the same compound?
A: The Inhibition was -5.33%.

Q: What does the source list for `COc1cc2c(cc1OC)C(/C=C/c1ccco1)=NCC2.O=S(=O)(O)O`?
A: Inhibition (Staphylococcus aureus): 23.97%; Inhibition (Acinetobacter baumannii): 13.38%; Inhibition (Escherichia coli): 7.22%; Inhibition (Klebsiella pneumoniae): 11.02%; Inhibition (Candida albicans): -0.93%; Inhibition (Cryptococcus neoformans): -6.67%

Q: Which Inhibition (Staphylococcus aureus) does the source give for `O=C(/C=C/c1cccnc1)/C=C/c1cccnc1` here?
A: The Inhibition was 16.75%.

Q: What about the Inhibition (Acinetobacter baumannii) of the same compound?
A: The Inhibition was 4.07%.

Q: What about the Inhibition (Escherichia coli) of the same compound?
A: Its Inhibition is 0.92%.

Q: What about the Inhibition (Klebsiella pneumoniae) of the same compound?
A: The Inhibition was 20.07%.

Q: And the Inhibition (Candida albicans)?
A: The Inhibition was 31.4%.

Q: What about the Inhibition (Cryptococcus neoformans) of the same compound?
A: Its Inhibition is -2.05%.

Q: What does the source list for `CCOC(=O)Cn1nc2oc(=O)c(CCN3CCN(c4ccccc4OC)CC3)c(C)c2c1C`?
A: Inhibition (Staphylococcus aureus): 17.7%; Inhibition (Acinetobacter baumannii): -3.04%; Inhibition (Escherichia coli): 11.66%; Inhibition (Klebsiella pneumoniae): 16.06%; Inhibition (Candida albicans): 2.37%; Inhibition (Cryptococcus neoformans): -3.33%

Q: Which results are given for `N#CNC(=N)c1ccccc1`?
A: Inhibition (Staphylococcus aureus): 0.25%; Inhibition (Acinetobacter baumannii): 1.21%; Inhibition (Escherichia coli): -14.26%; Inhibition (Klebsiella pneumoniae): 9.63%; Inhibition (Candida albicans): 1.62%; Inhibition (Cryptococcus neoformans): 22.72%

Q: `O=C(O)CCN1c2ccccc2Sc2ccccc21` was tested. Which Inhibition (Staphylococcus aureus) did it give?
A: The Inhibition was 8.2%.

Q: And the Inhibition (Acinetobacter baumannii)?
A: The Inhibition was -9.93%.

Q: And the Inhibition (Escherichia coli)?
A: Its Inhibition is 16.66%.

Q: What about the Inhibition (Klebsiella pneumoniae) of the same compound?
A: Its Inhibition is 14.48%.

Q: And the Inhibition (Candida albicans)?
A: The Inhibition was 16.7%.

Q: And the Inhibition (Cryptococcus neoformans)?
A: The Inhibition was -15.83%.

Q: For `CN1N=C/C(=C/NC(N)=O)C1=O`, which Inhibition (Staphylococcus aureus) is on record?
A: Its Inhibition is -2.54%.

Q: And the Inhibition (Acinetobacter baumannii)?
A: The Inhibition was -2.43%.

Q: And the Inhibition (Escherichia coli)?
A: The Inhibition was 9.08%.

Q: What about the Inhibition (Klebsiella pneumoniae) of the same compound?
A: The Inhibition was 2.78%.

Q: What about the Inhibition (Candida albicans) of the same compound?
A: Its Inhibition is 0.49%.

Q: And the Inhibition (Cryptococcus neoformans)?
A: Its Inhibition is -3.93%.

Q: What does the source list for `O=C(Nc1cccc2ccccc12)c1cc2c(cc1Br)OCO2`?
A: Inhibition (Staphylococcus aureus): 5.22%; Inhibition (Acinetobacter baumannii): 3.29%; Inhibition (Escherichia coli): 17.42%; Inhibition (Klebsiella pneumoniae): 10.46%; Inhibition (Candida albicans): 2.94%; Inhibition (Cryptococcus neoformans): -19.33%

Q: Which Inhibition (Staphylococcus aureus) does the source give for `CCN(CC)C(=O)Cn1ccc(NC(C)=O)nc1=O` here?
A: Its Inhibition is -5.08%.

Q: What about the Inhibition (Acinetobacter baumannii) of the same compound?
A: Its Inhibition is -19.36%.

Q: What about the Inhibition (Escherichia coli) of the same compound?
A: Its Inhibition is 5.52%.

Q: And the Inhibition (Klebsiella pneumoniae)?
A: The Inhibition was 3.42%.

Q: And the Inhibition (Candida albicans)?
A: The Inhibition was 0.38%.

Q: And the Inhibition (Cryptococcus neoformans)?
A: The Inhibition was -8.8%.

Q: How did the Inhibition (Staphylococcus aureus) turn out when `CCCN(CCC)CC(=O)N1CC(=O)Nc2ccccc21` was run?
A: The Inhibition was -18.07%.

Q: What about the Inhibition (Acinetobacter baumannii) of the same compound?
A: The Inhibition was -3.41%.

Q: And the Inhibition (Escherichia coli)?
A: Its Inhibition is -10.49%.

Q: And the Inhibition (Klebsiella pneumoniae)?
A: The Inhibition was 8.75%.

Q: What about the Inhibition (Candida albicans) of the same compound?
A: The Inhibition was 3.75%.

Q: What about the Inhibition (Cryptococcus neoformans) of the same compound?
A: The Inhibition was -3.68%.

Q: Which Inhibition (Staphylococcus aureus) does the source give for `COC(=O)c1c(-c2ccccc2)[nH]c(-c2nccc3ccccc23)c1C(=O)OC` here?
A: Its Inhibition is 3.54%.

Q: And the Inhibition (Acinetobacter baumannii)?
A: The Inhibition was 6.34%.

Q: What about the Inhibition (Escherichia coli) of the same compound?
A: The Inhibition was 1.46%.

Q: What about the Inhibition (Klebsiella pneumoniae) of the same compound?
A: The Inhibition was 12.08%.

Q: And the Inhibition (Candida albicans)?
A: Its Inhibition is 2.5%.

Q: What about the Inhibition (Cryptococcus neoformans) of the same compound?
A: Its Inhibition is -2.2%.

Q: Which results are given for `Cc1cc(-n2cnc3c(O)ncnc32)ccc1N`?
A: Inhibition (Staphylococcus aureus): 0.18%; Inhibition (Acinetobacter baumannii): -17.95%; Inhibition (Escherichia coli): 5.61%; Inhibition (Klebsiella pneumoniae): 1.65%; Inhibition (Candida albicans): 1.13%; Inhibition (Cryptococcus neoformans): -8.1%

Q: Which results are given for `Nc1ncncc1-c1ccc2ccccc2c1`?
A: Inhibition (Staphylococcus aureus): 8.62%; Inhibition (Acinetobacter baumannii): 6.7%; Inhibition (Escherichia coli): 0.44%; Inhibition (Klebsiella pneumoniae): 17.13%; Inhibition (Candida albicans): 5.79%; Inhibition (Cryptococcus neoformans): -7.84%

Q: Which Inhibition (Staphylococcus aureus) does the source give for `CC(=O)OCC1OC(COC(C)=O)(c2ccc(C)cc2)C(OC(C)=O)C1OC(C)=O` (stereo unspecified) here?
A: Its Inhibition is -7.68%.

Q: What about the Inhibition (Acinetobacter baumannii) of the same compound?
A: The Inhibition was -11.43%.

Q: What about the Inhibition (Escherichia coli) of the same compound?
A: The Inhibition was 15.38%.

Q: And the Inhibition (Klebsiella pneumoniae)?
A: Its Inhibition is 10.58%.

Q: What about the Inhibition (Candida albicans) of the same compound?
A: The Inhibition was -0.8%.

Q: And the Inhibition (Cryptococcus neoformans)?
A: Its Inhibition is -5.49%.

Q: Which results are given for `CCOC(=O)C(Cc1ccc(O)cc1)Nc1nc2ccccc2o1` (stereo unspecified)?
A: Inhibition (Staphylococcus aureus): 27.08%; Inhibition (Acinetobacter baumannii): -2.1%; Inhibition (Escherichia coli): 6.27%; Inhibition (Klebsiella pneumoniae): 19.95%; Inhibition (Candida albicans): 10.7%; Inhibition (Cryptococcus neoformans): 8.22%

Q: What does the source list for `Cc1cc(C)n(C(=N)NC(=O)c2ccccc2)n1`?
A: Inhibition (Staphylococcus aureus): 12.05%; Inhibition (Acinetobacter baumannii): 6.54%; Inhibition (Escherichia coli): -0.32%; Inhibition (Klebsiella pneumoniae): 6.77%; Inhibition (Candida albicans): 6.7%; Inhibition (Cryptococcus neoformans): -12%

Q: How did the Inhibition (Staphylococcus aureus) turn out when `Cc1ccc(/N=N/c2c(N)nn(-c3ccccc3)c2N)cc1` was run?
A: The Inhibition was 4.28%.

Q: And the Inhibition (Acinetobacter baumannii)?
A: The Inhibition was -1.05%.

Q: What about the Inhibition (Escherichia coli) of the same compound?
A: The Inhibition was 11.08%.

Q: And the Inhibition (Klebsiella pneumoniae)?
A: The Inhibition was 11.62%.

Q: What about the Inhibition (Candida albicans) of the same compound?
A: The Inhibition was 9.14%.

Q: What about the Inhibition (Cryptococcus neoformans) of the same compound?
A: The Inhibition was -17.06%.

Q: For `N#Cc1n[nH]c2nc[nH]c(=O)c12`, which Inhibition (Staphylococcus aureus) is on record?
A: Its Inhibition is 10.72%.

Q: What about the Inhibition (Acinetobacter baumannii) of the same compound?
A: The Inhibition was -7.81%.

Q: And the Inhibition (Escherichia coli)?
A: The Inhibition was 9.33%.

Q: And the Inhibition (Klebsiella pneumoniae)?
A: The Inhibition was 13.07%.

Q: And the Inhibition (Candida albicans)?
A: The Inhibition was 0.58%.

Q: And the Inhibition (Cryptococcus neoformans)?
A: The Inhibition was -10.99%.

Q: How did the Inhibition (Staphylococcus aureus) turn out when `Cc1ccc(/N=N/c2ccc(C)cc2NC(=O)Nc2ccccc2F)cc1` was run?
A: Its Inhibition is 3.8%.

Q: What about the Inhibition (Acinetobacter baumannii) of the same compound?
A: Its Inhibition is 6.73%.

Q: And the Inhibition (Escherichia coli)?
A: The Inhibition was 1.93%.

Q: And the Inhibition (Klebsiella pneumoniae)?
A: Its Inhibition is 9.05%.

Q: And the Inhibition (Candida albicans)?
A: The Inhibition was 6.78%.

Q: What about the Inhibition (Cryptococcus neoformans) of the same compound?
A: The Inhibition was 3.6%.
